Out of some 2,500 compounds screened, about 45 (2%) were called active. The sample holds actives, similar compounds and a random draw of the others, so the mix is not that of the screen. Rule as the data show it: active = inhibition mostly above about 45% (no sharp cut-off); inactive = mostly below about 37%.

Broadly, the inhibition is the relative decrease from the control value, in per cent.

The nature of this assay: anti-Giardia activity of synthetic compounds – Compounds Australia Scaffold Library subset, 24/48 h, primary screen (AID 1794835).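 As to inhibition: 0% = parasite counts in DMSO vehicle wells.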 As to conditions: Giardia lamblia BRIS/91/HEPU/1279 trophozoite counts, imaging, at 10 µM.
Where [1] appears, read: measured here: growth inhibition at 24 h, stronger effect = higher value.

For `CC(=O)c1ccc(C(=O)N2CC=C(c3ccccc3)CC2)s1`, the inhibition entry is “inactive”.

Turning to `COC(=O)c1ccc(C(=O)N2CCc3sccc3C2)s1`, the inhibition entry was “inactive”.

On to `COc1cc(OC)c(C2=CCN(C(=O)c3ccc(C)s3)CC2)c(OC)c1`, for which the inhibition by setting is: (stronger effect = higher value) 59.3% (active); under setting [1], 23.1%.

Turning to `CC(=O)N1c2ccc(S(=O)(=O)N3CCOCC3)cc2CC1C(=O)NCCN1CCOCC1` (configuration not stated), the inhibition entry is “inactive”.

Regarding `CCC(=O)Nc1nc2c(OC)cc(NS(=O)(=O)c3cc(Cl)ccc3OC)cc2s1`, the inhibition entry was “inactive”.

Consider `COc1ccc(NC(=O)c2cncc(NS(=O)(=O)c3ccc(C)cc3)c2)cc1`, for which the inhibition result was “inactive”.

For the compound `COc1cc(NS(=O)(=O)c2ccc(C)cc2)cc2sc(NC(=O)c3ccccc3)nc12`, the inhibition (stronger effect = higher value) is 50% (active) and the inhibition under setting [1] turned out to be 23.6%.

Take `COc1ccc(-c2noc(C3CCOCC3)n2)c(OC)c1`: the inhibition result is “inactive”.

Regarding `Cc1ccc2nc(-c3ccc(C)c(NC(=O)c4cccnc4)c3)[nH]c2c1`, the inhibition was 8.2% (inactive) (stronger effect = higher value) and 2.9% under setting [1].

Turning to `Cc1cnn(CC(C)NCc2nc(-c3ccccn3)no2)c1` (configuration not stated), the inhibition (stronger effect = higher value) was 19.9% (inactive).

Consider `Cc1ccc(-c2cc(C(=O)NCc3cn(C)nc3C)c3ccccc3n2)cc1C`, for which the compound was called inactive. This compound also had an inhibition under setting [1] of 3%.

For the compound `COc1cccc(-n2nnc3c(=O)n(CC(=O)N4CCCC4)cnc32)c1`, the inhibition result was “inactive”.

Consider `CCOC(=O)c1ccc(S(=O)(=O)N2CCN(C3CCOC3=O)CC2)o1` (configuration not stated), for which the inhibition entry was “inactive”.

`Cn1nccc1-c1cccc(-c2noc(-c3cccc(F)c3)n2)c1`: the inhibition is, setting by setting: (stronger effect = higher value) 64.1% (active); under setting [1], 17.6%.

Turning to `O=S(=O)(c1cc(-c2nc(-c3cccc(F)c3)no2)cs1)N1CCCCC1`, the inhibition entry is “inactive”.

For the compound `CCN1CCN(c2ccc(-c3nc(-c4cccc(F)c4)no3)cn2)CC1`, the inhibition is, setting by setting: (stronger effect = higher value) 48.2% (inactive); under setting [1], 31.4%.

Consider `O=c1[nH]c(CN2CCC(c3nc4ccccc4o3)CC2)nc2ccsc12`, for which the inhibition entry was “inactive”.

In the case of `CC(C)c1ccc(NC(=O)c2ccc(F)c(S(=O)(=O)N3CCN(c4ccccc4)CC3)c2)cc1`, the inhibition result was “inactive”.

`CCOC(=O)c1cccc(Nc2ncccc2S(N)(=O)=O)c1`: the inhibition (stronger effect = higher value) was 35.4% (inactive) and the inhibition under setting [1] was 14.6%.

For `CC(C)c1ccc(Nc2ncccc2S(=O)(=O)N2CCCC2)cc1`, the inhibition (stronger effect = higher value) is 57.5% (active) and the inhibition under setting [1] worked out at 27%.

As for `CC(=O)Nc1nsc(N2CCCC(C(=O)NCc3ccccc3Cl)C2)n1` (configuration not stated), the inhibition was 5.9% (inactive) (stronger effect = higher value) and 4.9% under setting [1].

Turning to `O=S1(=O)CCC(n2cc(-c3cnn(-c4ccccc4)c3)cn2)C1` (configuration not stated), the inhibition (stronger effect = higher value) is 66.2% (active) and the inhibition under setting [1] turned out to be 45.5%.

As for `Cc1ccc2nc(-c3ccccc3)c(CN3CCN(C4CCS(=O)(=O)C4)CC3)n2c1` (configuration not stated), the inhibition entry is “inactive”.

For `O=C(c1cn2ccccc2n1)N1CCN(C2CCS(=O)(=O)C2)CC1` (configuration not stated), the inhibition entry was “inactive”.

As to `O=C(c1ccc(F)cc1)N1CCc2[nH]nc(C(=O)N3CCN(c4ccc(F)cc4)CC3)c2C1`, the inhibition (stronger effect = higher value) is 0.9% (inactive) and the inhibition under setting [1] amounted to 2.4%.

For the compound `O=C(c1ccc2c(=O)n3c(nc2c1)CCCC3)N1CC=C(c2ccccc2)CC1`, the inhibition entry was “inactive”.

Turning to `COc1ccccc1-c1cc(C(=O)Nc2sc(Nc3ccccc3)nc2C(N)=O)[nH]n1`, the inhibition is 11.1% (inactive) (stronger effect = higher value) and 11.2% under setting [1].

Take `Cc1cccc(C)c1NC(=O)c1cc(-c2ccccc2)nc2c1cnn2Cc1cccnc1`: where the note is “stronger effect = higher value”, the inhibition is 17.5% (inactive).

Turning to `CN(C)CCCN1C(=O)C(=O)C(=C(O)c2cc(Cl)ccc2O)C1c1ccco1` (configuration not stated), the inhibition (stronger effect = higher value) was 14.6% (inactive).

Turning to `Cn1cc(C(=O)c2ccccc2O)cc1-c1nc2ccccc2c(=O)[nH]1`, the inhibition entry is “inactive”.

Consider `CN(C)CCn1cc(C(=O)c2cc(Cl)ccc2O)cc1-c1nc2ccccc2c(=O)[nH]1`, for which the inhibition is 85.8% (active) (stronger effect = higher value) and 45% under setting [1].

Take `Cc1noc(-c2nn(C)c3c2CN(S(=O)(=O)Cc2cccc(F)c2)CC3)n1`: the inhibition (stronger effect = higher value) was 14.3% (inactive).

`O=C(CCc1ccc(Cl)cc1Cl)N1CCCC(c2ncn[nH]2)C1` (configuration not stated): the inhibition (stronger effect = higher value) was 0.4% (inactive).

Turning to `CCCNC1=C(C(=O)Nc2ccc(F)cc2)S(=O)(=O)c2ccccc21`, the inhibition (stronger effect = higher value) is 46.5% (inactive) and the inhibition under setting [1] turned out to be 21.9%.

For the compound `NC(=O)C1=C(Nc2ccccc2)c2ccccc2S1(=O)=O`, the inhibition (stronger effect = higher value) is 48.5% (active) and the inhibition under setting [1] was 12.8%.

For the compound `CN(C)c1nc(N(C)C)nc(N2CC(=O)N(c3ccc(Cl)c(Cl)c3)C2=N)n1`, the inhibition was 16% (inactive) (stronger effect = higher value) and 9.5% under setting [1].

For the origin of these results see PubChem BioAssay AID1794835 (Parasite Biology Lab, Institute for Biomedicine and …, 2023).
